In publication PMC5540273 (PLoS ONE, 2017):

Legend:
Settings in all cases: concentration: 1 μM, replicates: in singlicate; n = 1
[1] = test system: SIK2
[2] = test system: SIK
[3] = test system: SLK
[4] = test system: T1, SNARK
T1 construct: gene NUAK2

[5] = test system: SNRK
[6] = test system: SRC
[7] = test system: SRMS
[8] = test system: SRPK1
[9] = test system: SRPK2
[10] = test system: SRPK3
[11] = test system: STK16
[12] = test system: STK33
[13] = test system: STK35
[14] = test system: STK36
[15] = test system: STK39
[16] = test system: SYK
[17] = test system: SgK110
[18] = test system: T2, TAK1
T2 construct: gene MAP3K7

[19] = test system: TAOK1
[20] = test system: TAOK2
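Also: KINOMEscan kinase panel screen.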

Structure (SMILES)	%Inh [1]	%Inh [2]	%Inh [3]	%Inh [4]	%Inh [5]	%Inh [6]	%Inh [7]	%Inh [8]	%Inh [9]	%Inh [10]	%Inh [11]	%Inh [12]	%Inh [13]	%Inh [14]	%Inh [15]	%Inh [16]	%Inh [17]	%Inh [18]	%Inh [19]	%Inh [20]
Cc1cc(NCC(c2ccccc2)c2ccccc2)nc(NCc2ccc(C(F)(F)F)cc2)n1 [GW497681]	0%	0%	0%	0%	0%	0%	0%	0%	22%	0%	18%	0%	0%	0%	0%	0%	0%	0%	0%	0%
CC1=C(C(=O)Nc2cc3cn[nH]c3cc2F)C(c2ccc(C(F)(F)F)cc2)CC(=O)N1 (stereo not drawn) [GSK429286]	0%	0%	1%	80%	0%	0%	0%	0%	0%	0%	14%	0%	0%	0%	20%	4%	0%	0%	0%	0%
O=C(Nc1n[nH]c2cc(-c3cccc(F)c3F)ccc12)C1CC1 [SB-733894]	0%	0%	0%	1%	3%	0%	3%	44%	22%	5%	12%	0%	0%	9%	0%	0%	17%	48%	23%	0%
CS(=O)(=O)c1ccc(-c2c(-c3ncn[nH]3)sc(N3CCOCC3)c2C#N)cc1	0%	39%	3%	0%	7%	0%	0%	0%	0%	0%	7%	0%	0%	1%	0%	23%	15%	33%	0%	0%
Cl.O=C(Nc1cccc(-c2nn3ncccc3c2-c2ccnc(Nc3cccnc3)n2)c1)c1c(F)cccc1F [GSK312879]	0%	0%	17%	0%	0%	13%	5%	30%	0%	7%	3%	0%	0%	96.7%	17%	3%	0%	0%	5%	0%
COc1ccccc1CNC(=O)c1cc(C(=O)c2ccccc2C)c[nH]1 [GSK364507]	0%	14%	5%	0%	0%	0%	0%	26%	0%	0%	11%	0%	0%	0%	14%	16%	0%	0%	0%	0%
COc1cccc(NC(=O)NC2CCN(c3ccnc(Nc4ccc(F)cc4)n3)C2)c1 (stereo not drawn) [GSK1379721]	0%	0%	0%	0%	0%	0%	0%	0%	5%	0%	16%	0%	0%	0%	9%	0%	0%	0%	0%	0%
Cn1ccc2ncnc(Oc3ccc(Nc4nc5ccccc5[nH]4)cc3)c21	10%	0%	14%	0%	0%	3%	0%	0%	7%	0%	15%	0%	19%	0%	0%	0%	0%	0%	0%	0%
Cc1cccc(-c2nc(Nc3cccc(C(N)=O)c3)c3ccccc3n2)n1 [GW876019]	63%	14%	14%	0%	0%	0%	33%	17%	23%	4%	0%	29%	0%	0%	0%	14%	41%	0%	0%	30%
Cc1ccccc1-n1cnc2c(N)ncnc21 [SKF-97510]	0%	0%	100%	0%	0%	13%	0%	0%	0%	0%	21%	0%	0%	27%	0%	100%	0%	0%	0%	0%
COc1cc(Nc2nccc(N3CCC(NC(=O)Nc4cc(C)ccc4C)C3)n2)cc(OC)c1OC (stereo not drawn) [GSK1379762]	6%	0%	23%	23%	0%	24%	0%	53%	0%	29%	57%	3%	3%	0%	16%	0%	0%	0%	0%	0%
O=c1cc(N2CCOCC2)nc2n(Cc3cccc(Cl)c3Cl)ccn12 [GSK2286295]	0%	0%	17%	0%	0%	3%	0%	34%	0%	0%	5%	0%	0%	43%	0%	32%	0%	5%	0%	0%
CN(C)CCN(C)C(=O)c1cc(-c2ccncc2)c(-c2ccc(Cl)c(O)c2)o1.Cl.Cl [SB-710397]	0%	0%	91.7%	0%	0%	11%	0%	0%	18%	0%	4%	0%	0%	0%	33%	17%	6%	0%	0%	0%
Cn1ccc2ncnc(Oc3cccc(C(=O)Nc4ccccc4)c3)c21	5%	15%	13%	23%	9%	0%	0%	0%	0%	0%	0%	7%	0%	0%	0%	2%	0%	13%	0%	0%
Cc1cccc(-c2nc(Nc3ccc4[nH]ncc4c3)c3ccccc3n2)n1 [GW857175]	0%	0%	16%	15%	10%	28%	25%	16%	0%	28%	17%	0%	0%	15%	14%	5%	0%	0%	33%	9%
COc1cccc(-c2cc(-c3c[nH]nc3-c3ccccn3)ccn2)c1 [GW680338]	0%	0%	0%	11%	0%	0%	2%	96.8%	8%	0%	8%	0%	0%	25%	13%	17%	17%	0%	0%	0%
COc1ccc(Nc2nccc(NCCNC(=O)Nc3ccccc3F)n2)cc1 [GSK1379901]	2%	0%	11%	0%	0%	0%	0%	0%	0%	0%	18%	0%	0%	0%	10%	32%	0%	0%	0%	0%
Fc1cc(Cl)ccc1Nc1ccnc2cc(I)ccc12 [GW551191]	49%	29%	0%	0%	0%	0%	0%	7%	0%	8%	9%	0%	57%	0%	15%	0%	4%	0%	0%	0%
Cc1cccc(-c2nc(-c3ccc(S(C)(=O)=O)cc3)sc2-c2ccnc(NCCc3ccccc3)c2)c1	11%	7%	7%	0%	7%	0%	0%	0%	23%	0%	13%	0%	9%	11%	1%	0%	9%	0%	0%	12%
Cc1cc(-c2ccc3c(c2)CC[C@@H](N[C@@H](C)c2ccccc2)C3)cnc1N.Cl [GW412617]	3%	12%	29%	8%	0%	4%	0%	24%	0%	9%	22%	7%	10%	0%	1%	35%	0%	42%	14%	0%
O=C(O)COc1ncnc2cc(-c3ccc4[nH]ncc4c3)sc12	0%	8%	0%	13%	11%	0%	8%	0%	0%	1%	12%	0%	0%	0%	0%	0%	0%	28%	0%	0%
